Screens deposited in PubChem by Center for Chemical Genomics, University of Michigan.
Many of the other results were omitted from the sample, so hits are more common in it than they were.
Dicer inh = human Dicer pre-microRNA cleavage inhibition; cat-ELCCA pre-miR-21 Dicer processing, chemiluminescence; active compounds read high; Q9UPY3; 47,000 compounds, 6% hits; AID 1347074; z-score at 25 µM; in the data active = z-score above about 3, passing the limit was not always enough;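 note: plate controls were vehicle for no effect and no enzyme for full effect; higher signal means more uncleaved substrate so more Dicer inhibition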
Target sequence (Q9UPY3 whole entry, looked up): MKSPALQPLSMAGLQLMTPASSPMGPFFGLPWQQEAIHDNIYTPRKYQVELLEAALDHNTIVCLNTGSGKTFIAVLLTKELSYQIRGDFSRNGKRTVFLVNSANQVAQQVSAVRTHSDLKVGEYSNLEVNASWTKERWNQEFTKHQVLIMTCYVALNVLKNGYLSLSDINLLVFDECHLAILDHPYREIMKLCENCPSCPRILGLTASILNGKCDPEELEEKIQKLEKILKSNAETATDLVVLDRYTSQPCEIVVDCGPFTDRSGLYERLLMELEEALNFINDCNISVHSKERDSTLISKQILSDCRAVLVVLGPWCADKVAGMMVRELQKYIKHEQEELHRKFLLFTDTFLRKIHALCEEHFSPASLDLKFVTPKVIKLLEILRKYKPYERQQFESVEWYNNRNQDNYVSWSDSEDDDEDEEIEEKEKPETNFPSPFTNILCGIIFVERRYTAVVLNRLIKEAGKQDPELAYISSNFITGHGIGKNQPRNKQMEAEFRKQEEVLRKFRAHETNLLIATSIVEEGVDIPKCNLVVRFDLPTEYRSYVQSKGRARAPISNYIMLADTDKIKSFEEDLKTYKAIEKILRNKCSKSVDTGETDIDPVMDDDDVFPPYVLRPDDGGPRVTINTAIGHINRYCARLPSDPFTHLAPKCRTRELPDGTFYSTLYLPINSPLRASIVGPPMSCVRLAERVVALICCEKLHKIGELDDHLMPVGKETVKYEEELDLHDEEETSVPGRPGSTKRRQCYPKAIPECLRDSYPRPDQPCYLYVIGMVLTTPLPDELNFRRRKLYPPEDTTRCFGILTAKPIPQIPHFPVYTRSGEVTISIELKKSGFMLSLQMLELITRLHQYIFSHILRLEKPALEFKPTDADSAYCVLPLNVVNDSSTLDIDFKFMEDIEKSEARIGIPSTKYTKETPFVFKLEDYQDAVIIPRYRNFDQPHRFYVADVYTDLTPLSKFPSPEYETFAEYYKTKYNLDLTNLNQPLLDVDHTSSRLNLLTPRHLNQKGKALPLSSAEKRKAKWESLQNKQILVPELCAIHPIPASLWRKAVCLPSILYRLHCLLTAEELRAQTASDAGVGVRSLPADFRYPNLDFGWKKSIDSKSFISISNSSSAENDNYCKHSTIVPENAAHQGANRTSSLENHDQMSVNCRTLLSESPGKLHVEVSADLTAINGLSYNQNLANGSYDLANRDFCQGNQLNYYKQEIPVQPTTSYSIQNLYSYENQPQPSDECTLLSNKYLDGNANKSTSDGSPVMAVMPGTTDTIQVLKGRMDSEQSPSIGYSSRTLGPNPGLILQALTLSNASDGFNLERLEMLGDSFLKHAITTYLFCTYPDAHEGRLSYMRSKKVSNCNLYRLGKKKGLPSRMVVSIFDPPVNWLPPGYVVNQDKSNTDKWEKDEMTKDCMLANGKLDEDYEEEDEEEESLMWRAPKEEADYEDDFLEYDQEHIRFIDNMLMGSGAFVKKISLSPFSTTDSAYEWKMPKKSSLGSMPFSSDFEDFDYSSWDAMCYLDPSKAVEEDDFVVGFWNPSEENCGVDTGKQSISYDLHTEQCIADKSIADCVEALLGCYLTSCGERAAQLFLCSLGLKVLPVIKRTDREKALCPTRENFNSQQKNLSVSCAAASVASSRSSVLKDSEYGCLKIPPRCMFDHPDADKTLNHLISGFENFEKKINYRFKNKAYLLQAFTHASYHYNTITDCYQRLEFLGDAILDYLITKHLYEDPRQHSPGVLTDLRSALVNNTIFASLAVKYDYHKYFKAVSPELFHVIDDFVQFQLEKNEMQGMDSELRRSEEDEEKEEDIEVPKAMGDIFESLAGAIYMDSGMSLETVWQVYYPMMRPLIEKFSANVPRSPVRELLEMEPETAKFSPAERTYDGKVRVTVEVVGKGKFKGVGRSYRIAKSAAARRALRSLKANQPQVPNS
Starred values were filed as active, the others as inactive.

SMILES	Dicer inh
FC(F)(F)c1cc(Cl)c2nsnc2c1	4.5*
COC(=O)c1cc(-c2ccc(Cl)cc2)no1	1.9
COc1ccc(C2CC(=O)C3=C(C2)NC(C)=C(C(=O)OC(C)C)C3c2ccccc2OC)cc1OC (centres undefined)	1
O=S(=O)(c1ccc(F)cc1)N1CCC(N2CCCC2)CC1	2.3
CCOC(=O)c1c(C)n(-c2ccccc2)c2cc(Br)c(O)cc12	3.7*
CCN(CC)CCOC(=O)c1ccc(N[C@@H]2O[C@H](CO)[C@@H](O)[C@H](O)[C@H]2O)cc1	-1.3
Cc1cccn2cc(-c3ccccc3Cl)nc12	0.28
Cc1nn2cc(C#N)c(-c3ccccc3)nc2c1-c1ccccc1	-0.93
Cn1cnnc1SCC(=O)N1c2ccccc2Sc2ccccc21	0.7
CC1CN(c2ccccc2)c2nc3c(c(=O)n(CC(=O)O)c(=O)n3C)n2C1 (centres undefined)	1.7
O=C(O)c1cccc(N2C(=O)C3C4c5ccccc5C(c5ccccc54)C3C2=O)c1 (centres undefined)	0.43
CCOC(=O)C1=C(C)NC2=C(C(=O)CC(c3ccccc3)C2)C1c1cc(C)sc1SC (centres undefined)	0.21
O=c1[nH]c(-c2cccc(Oc3ccccc3)c2)nc2ccccc12	0.35
COc1ccc(C(=O)Oc2ccc(Cl)c3cccnc23)cc1OC	4.5*
COc1ccc(C2CC(=O)C3=C(C2)Nc2ccccc2NC3c2ccc(F)c(F)c2)cc1 (centres undefined)	2.7
Nc1ccc(O)c2c1C(=O)c1c(N)ccc(O)c1C2=O	3.2*
COc1ccc(C=NCCc2cccs2)c(O)c1	2.3
Cc1ccc(C(=O)NNC(=O)CSc2ncnc3c(C)csc23)cc1	0.22
Cc1nc(-c2ccc(Cl)cc2)nc2sc(C(=O)c3ccccc3)c(C)c12	2.1
COc1ccccc1-c1c(C(F)(F)F)oc2cc(OC(=O)c3ccco3)ccc2c1=O	2.5
COC(=O)c1sc(N2C(=O)C(O)=C(C(=O)c3cccs3)C2c2ccc(Cl)cc2)nc1C (centres undefined)	3.8*
CSc1nc2c(Cl)cccc2c2c1c(=O)n(Cc1ccc(Cl)cc1)n2C	0.65
FC(F)(F)c1cc(-c2ccccc2)nc2ncnn12	-0.01
NCc1ccc(S(N)(=O)=O)cc1	-0.5
COc1ccc(C(=O)COc2cc(=O)oc3ccccc23)cc1	10
SMILES	Dicer inh
CCc1nc2ccccc2n1CC(O)COc1cc(OC)cc(OC)c1 (centres undefined)	1.9
CCOC(=O)c1cc(-c2ccc(Cl)cc2)oc1/C=N/OC(=O)c1ccco1	-0.64
O=C(c1ccc(F)cc1)N1CCCn2c(SCc3ccccc3Cl)nnc21	2.5
Cc1ccc2nc(Cc3nc4ccc(C)cc4[nH]3)[nH]c2c1	-1.7
c1coc(CNc2nc3ccccc3n2CCN2CCOCC2)c1	5.1*
O=C(Nc1ccc(Cl)cc1)N1CCCc2ccccc21	4.3*
COc1ccc(/C=C2/N=C(c3ccccc3)N(Cc3ccc(F)cc3)C2=O)cc1	3.9*
Cn1nccc1NC(=O)c1nccnc1C(=O)O	-0.01
COC(=O)c1c(NC(=O)c2cc3ccccc3o2)sc2c1CCC2	1.7
CCN(CC)C1=C(C(=O)c2ccccc2)N(CC(N)=O)S(=O)(=O)c2ccccc21	3.1*
CCCc1cc(=O)[nH]c(SCc2ccc(Br)cc2)n1	0.47
COc1nc(-c2ccccc2)ccc1-c1noc(-c2ccc(C)cc2)n1	1.5
COc1cccc2c1OC(CCSC)N1N=C(c3ccccc3O)CC21 (centres undefined)	0.3
CCO/C=C1\C(=O)N(c2ccccc2)C(=O)c2cc(OC)ccc21	3.3*
CCOc1ccc2nc(SCCN3CCCCC3)[nH]c2c1	-0.56
CSc1nc2ccccc2n1CCOc1ccc(Cl)cc1	0.23
C(=N/Nc1nc2ccccc2nc1/C=C/c1cccs1)/c1ccccc1	-1.9
COc1ccc(CN2CN=C(Nc3nc(C)c4ccc(C)cc4n3)NC2)cc1	-0.05
O=[N+]([O-])c1cc(C(F)(F)F)ccc1Oc1c(Cl)cccc1Cl	-1
CC1(C)CC(=O)C2=C(C1)OC1=C(C2)C(=O)CC(C)(C)C1	0.85
Cc1cc(C(=O)OCCN=C2NS(=O)(=O)c3ccccc32)c2ccccc2n1	-0.79
Cc1cc(Cl)ccc1NC(=S)NNC(=O)c1sc2ccccc2c1Cl	2.4
COc1ccc(-c2cnc(NCc3ccc(Cl)cc3)n2C)cc1	-0.45
COc1ccc(CN2CCN(S(C)(=O)=O)CC2)cc1OC	2.2
Clc1cccc(Nc2nnns2)c1Cl	1.4
SMILES	Dicer inh
CCCCCNc1nc2c(c(=O)n(Cc3cccc(Br)c3)c(=O)n2C)n1C	-1.4
COc1ccc(-c2nnc(Nc3ccc4c(c3)ncn4C)c3ccccc23)cc1	2.6
CNS(=O)(=O)c1ccc(OC)c(-c2nnc3c4ccccc4c(C)nn23)c1	-0.01
Cc1c(NC(=O)Nc2ccccc2)sc2nc(-c3ccc(Cl)cc3)nn12	-2.3
CCOC(=O)c1c(C)n(-c2ccc(Br)cc2)c2ccc(O)cc12	-0.48
CCc1nc(C)cn1S(=O)(=O)c1ccc(Br)c(OC)c1	2
O=[N+]([O-])c1ccc(NS(=O)(=O)c2ccc(-c3ccc(S(=O)(=O)Nc4ccc([N+](=O)[O-])cc4)s3)s2)cc1	5.3*
CCOC(=O)/C(=N\Nc1cccc(C)c1)c1csc(N)n1	4*
CN(C)CCNC(=O)c1ccccn1	-0.69
Cc1ccc(-c2sc(N)nc2-c2ccc(Cl)cc2)cc1	1.3
CCOc1ccc(C2Oc3ccc(Cl)cc3C3CC(c4ccco4)=NN32)cc1 (centres undefined)	3.8*
CCSC1=C(C#N)C(=O)NC(C)S1 (centres undefined)	-1.4
COc1ccc(NC(=O)c2cccc3c2-c2ccc(I)cc2C3)cc1	-0.13
COc1ccc(C2CC(=O)C3=C(C2)NC(C)=C(C(=O)OC(C)C)C3c2ccc(N(C)C)cc2)cc1 (centres undefined)	3.8*
Nc1cc(C(F)(F)F)ccc1N1CCCCC1	-0.13
COc1ccc(/C(O)=C2\C(=O)C(=O)N(CCN3CCNCC3)C2c2ccc(F)cc2)cc1 (centres undefined)	-4.4
CC1Oc2ccc(C(=O)CCC(=O)O)cc2NC1=O (centres undefined)	-0.33
Cc1ccc(-c2nnc3c4ccccc4c(C)nn23)cc1S(=O)(=O)NCc1ccccc1	2.8
CCc1nc(C)cn1S(=O)(=O)c1ccc(C2CCCCC2)cc1	1.9
CCc1oc(C(=O)O)cc1CN1CCCC1	-0.27
